In PubChem BioAssay (EPA / NIEHS):
“And” between values parts separate entries of the source, which are not always exact repeats. Identical values can stand only once. Records with an inconclusive call do not appear. The source made the active and inactive calls. Rule for the calls: active = hit-call score of the fitted dose curve at least 0.9, where 1 is the maximum; inconclusive = response in the unintended direction; inactive = score below 0.9.

What follows are molecules tested against guinea pig Opioid, Kappa 1 Receptor (OpiateK), OPRK1 (gene 100135587) (UniProt P41144) (assay: NVS_GPCR_gOpiateK: NovaScreen (NVS) G Protein-Coupled Receptor Assay for guinea pig Opioid, Kappa 1 Receptor (OpiateK) (AID 2283252);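 note: radioligand displacement from kappa opioid receptor in guinea pig cerebellar membranes; active means reduced radioligand binding relative to DMSO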).
Chain of guinea pig Opioid, Kappa 1 Receptor (OpiateK), OPRK1 (gene 100135587) (P41144 whole entry, looked up): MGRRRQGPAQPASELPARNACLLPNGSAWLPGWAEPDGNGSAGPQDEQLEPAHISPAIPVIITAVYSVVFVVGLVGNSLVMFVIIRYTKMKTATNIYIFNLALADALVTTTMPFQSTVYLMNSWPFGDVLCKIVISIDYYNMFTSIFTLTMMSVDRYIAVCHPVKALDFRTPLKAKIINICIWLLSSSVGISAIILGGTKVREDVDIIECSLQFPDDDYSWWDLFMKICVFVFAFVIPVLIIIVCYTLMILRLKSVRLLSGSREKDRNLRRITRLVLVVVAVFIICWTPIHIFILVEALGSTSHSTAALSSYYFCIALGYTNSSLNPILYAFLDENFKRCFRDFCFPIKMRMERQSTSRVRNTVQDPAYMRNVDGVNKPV
Method in brief: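 Signal is scintillation counts of filter-trapped radioligand bound to guinea pig cerebellar membrane receptor, measured 2 hours post-dosing. Activity is loss of binding versus DMSO, first at 25 uM in duplicate, then as concentration series for actives.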
With CC1COC(Cn2cncn2)(c2ccc(Oc3ccc(Cl)cc3)cc2Cl)O1 (stereo unspecified) the outcome was “inactive”. For CCOC(=O)CC(SP(=S)(OC)OC)C(=O)OCC (stereo unspecified), the AC50 was 15.2 µM (active). In the case of CN(C)C(=S)SSC(=S)N(C)C, the outcome is reported as “inactive”. For CCCC1COC(Cn2cncn2)(c2ccc(Cl)cc2Cl)O1 (stereo unspecified), the AC50 was 16.6 µM (active). In the case of OC(c1ccc(Cl)cc1)(c1cncnc1)c1ccccc1Cl (stereo unspecified), the AC50 is reported as 9.41 µM (active). CO/C=C(/C(=O)OC)c1ccccc1Oc1cc(Oc2ccccc2C#N)ncn1 was tested, and the AC50 was 12.3 µM (active) [middle of 4 runs]. CS/C(C)=N/OC(=O)N(C)SN(C)C(=O)O/N=C(\C)SC was tested, and the AC50 was 25 µM (active). For CCCCNC(=O)OCC#CI, the AC50 was 37.9 µM (active) and 40.9 µM (active).

What follows are molecules tested against human Adenosine A1 Receptor (AdoRA1), ADORA1 (gene 134) (UniProt P30542) (assay: NVS_GPCR_hAdoRA1: NovaScreen (NVS) G Protein-Coupled Receptor Assay for human Adenosine A1 Receptor (AdoRA1) (AID 2283254)).
Chain of human Adenosine A1 Receptor (AdoRA1), ADORA1 (gene 134) (P30542 whole entry, looked up): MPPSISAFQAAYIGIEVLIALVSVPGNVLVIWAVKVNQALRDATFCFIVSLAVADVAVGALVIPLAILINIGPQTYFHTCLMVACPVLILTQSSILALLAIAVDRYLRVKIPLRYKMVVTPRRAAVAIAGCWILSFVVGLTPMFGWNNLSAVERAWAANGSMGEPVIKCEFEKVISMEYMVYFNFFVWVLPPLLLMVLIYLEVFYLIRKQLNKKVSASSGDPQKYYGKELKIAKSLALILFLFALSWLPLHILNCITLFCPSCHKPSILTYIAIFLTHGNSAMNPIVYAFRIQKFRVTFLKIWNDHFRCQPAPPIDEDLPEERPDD
Method in brief: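 Membranes from human cortical tissue were incubated with radioligand and test chemical for 1 hour, then filtered and counted. Activity was taken as signal loss relative to DMSO, screened at 25 uM in duplicate before concentration-response follow-up.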
In the case of CCOC(=O)CC(SP(=S)(OC)OC)C(=O)OCC (stereo unspecified), the AC50 is reported as 4.74 µM (active). For CCCCNC(=O)n1c(NC(=O)OC)nc2ccccc21, the outcome was “inactive”. COc1nc(NC(C)C)nc(NC(C)C)n1 was tested, and the AC50 was 8.99 µM (active). In the case of CCCCC(CC)COC(=O)c1ccccc1C(=O)OCC(CC)CCCC (stereo unspecified), the outcome is reported as “inactive”. For OC(c1ccc(Cl)cc1)(c1cncnc1)c1ccccc1Cl (stereo unspecified), the AC50 was 4.96 µM (active). In the case of CO/C=C(/C(=O)OC)c1ccccc1Oc1cc(Oc2ccccc2C#N)ncn1, the AC50 is reported as 6.85 µM (active) [middle of 4 runs]. For CCNc1nc(Cl)nc(NC(C)C)n1, the AC50 was 5.9 µM (active). With CCCN(CCC)c1c([N+](=O)[O-])cc(S(N)(=O)=O)cc1[N+](=O)[O-] the AC50 was 6.48 µM (active). In the case of COC(=O)N(OC)c1ccccc1COc1ccn(-c2ccc(Cl)cc2)n1, the AC50 is reported as 5.54 µM (active). For CCCCNC(=O)OCC#CI, the AC50 was 9.47 µM (active) and 15.2 µM (active). With COc1ccc(C(c2ccc(OC)cc2)C(Cl)(Cl)Cl)cc1 the AC50 was 6.77 µM (active).

What follows are molecules tested against human Serotonin, 5-Hydroxytryptamine Receptor 7 (5HT7), HTR7 (gene 3363) (UniProt P34969) (assay: NVS_GPCR_h5HT7: NovaScreen (NVS) G Protein-Coupled Receptor Assay for human Serotonin, 5-Hydroxytryptamine Receptor 7 (5HT7) (AID 2283255);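 note: hits reduce specific radioligand binding relative to DMSO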).
Chain of human Serotonin, 5-Hydroxytryptamine Receptor 7 (5HT7), HTR7 (gene 3363) (P34969 whole entry, looked up): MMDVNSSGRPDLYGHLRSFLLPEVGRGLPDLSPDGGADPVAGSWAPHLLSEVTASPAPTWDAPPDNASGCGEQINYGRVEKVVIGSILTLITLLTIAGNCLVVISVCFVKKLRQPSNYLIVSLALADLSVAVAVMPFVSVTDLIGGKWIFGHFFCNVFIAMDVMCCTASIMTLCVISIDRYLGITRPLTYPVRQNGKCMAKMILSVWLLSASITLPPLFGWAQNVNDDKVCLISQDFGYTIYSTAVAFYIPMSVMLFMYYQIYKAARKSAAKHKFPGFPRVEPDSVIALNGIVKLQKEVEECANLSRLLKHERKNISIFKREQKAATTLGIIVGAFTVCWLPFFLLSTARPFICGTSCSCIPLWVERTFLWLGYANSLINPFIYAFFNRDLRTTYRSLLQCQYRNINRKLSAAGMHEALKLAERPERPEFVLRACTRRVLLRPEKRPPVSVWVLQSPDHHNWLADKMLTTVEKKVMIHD
Method in brief: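 Radioligand displacement on membranes from CHO cells expressing human 5HT7, 1 h incubation, filter-based scintillation counting. Primary screen used a single 25 uM concentration in duplicate; actives were followed up in concentration series.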
With C#CCOS(=O)OC1CCCCC1Oc1ccc(C(C)(C)C)cc1 (stereo unspecified) the AC50 was 25 µM (active). With CC1COC(Cn2cncn2)(c2ccc(Oc3ccc(Cl)cc3)cc2Cl)O1 (stereo unspecified) the outcome was “inactive”. With CN(C)C(=S)SSC(=S)N(C)C the AC50 was 6.92 µM (active). In the case of O=C(Nc1ccccc1)Nc1ccnc(Cl)c1, the AC50 is reported as 14.1 µM (active). With CO/C=C(/C(=O)OC)c1ccccc1Oc1cc(Oc2ccccc2C#N)ncn1 the AC50 was 5.24 µM (active). With COC(=O)N(OC)c1ccccc1COc1ccn(-c2ccc(Cl)cc2)n1 the AC50 was 0.944 µM (active). Oc1ccccc1-c1ccccc1 was tested, and the outcome was “inactive”.
